# Sfp inh: blocks B. subtilis Sfp PPTase activity; Biochemical Sfp PPTase activity, qHTS; Potency, µM, for the others: largest response in the series, negative = inhibition, most hits filed as inhibitors; 310,000 compounds, 3.5% hits; AID 1490;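 note: the enzyme is Sfp with the accession as filed and its product quenches rhodamine fluorescence; 0% = enzyme reaction without inhibitor and -100% = no enzyme wells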
#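 Fluorescence-quenching assay with 15 nM Sfp, 5 uM rhodamine-CoA and 12.5 uM BHQ-2-labelled ybbR peptide in pH 7.6 Hepes/MgCl2 buffer. Enzyme was pre-incubated with compound for 15 min at room temperature. Rate was taken from the 30-min fluorescence change (525/598 nm).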
# BAZ2B block: BAZ2B (human) inhibition; Potency, µM (highest dose often 114 µM), inactives show at the highest dose activity change, negative = inhibition, usual class: inhibitors; 360,000 compounds, 4.4% hits; Q9UIF8; AlphaScreen BAZ2B-H3K14Ac peptide displacement; note: % is set by controls: 0 for no effect and ±100 for the full control effect; nearly all actives have a fitted effect of over 60% in size
#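 AlphaScreen displacement of biotin-H3(5-23)K14Ac peptide (50 nM final) from BAZ2B (50 nM final) in PBS pH 7.4, 0.01% Tween-20; complex preformed 30 min RT, then compounds (top 110 uM) 30 min RT, beads 20 min dark.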
# G9a inh: blocks human histone lysine methyltransferase G9a | Q96KQ7 | AID 504332 | 350,000 compounds, 8.8% hits | G9a H3K9 monomethylation, AlphaScreen, 2 h | Potency, µM (highest dose often 102 µM), without a hit: at the highest dose activity, negative = inhibition, usual class: inhibitors; note: % is set by controls: 0 for no effect and ±100 for the full control effect; nearly all actives have a fitted effect of over 75% in size
# Target sequence (Q96KQ7 913-1193 limits assumed): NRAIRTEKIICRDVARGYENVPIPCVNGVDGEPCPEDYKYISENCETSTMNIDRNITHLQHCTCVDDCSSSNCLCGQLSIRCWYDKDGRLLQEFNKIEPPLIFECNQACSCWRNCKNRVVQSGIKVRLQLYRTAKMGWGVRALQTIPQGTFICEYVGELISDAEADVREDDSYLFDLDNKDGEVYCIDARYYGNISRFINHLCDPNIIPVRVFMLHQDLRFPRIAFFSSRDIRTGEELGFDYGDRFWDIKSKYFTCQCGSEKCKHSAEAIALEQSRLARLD
#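 AlphaScreen read-out: biotin-H3K9 peptide (500 nM) methylation by 20 nM enzyme with 20 uM SAM, 2 h at room temperature after 15 min compound preincubation; anti-monomethyl H3K9 antibody plus donor/acceptor beads, 10 min dark.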
# HP1b chromo inh: blocks HP1-beta chromodomain binding to methylated histone tails; AID 540317; Potency, µM (titrated, usually from 114 µM), inactives show top-dose activity change, negative = inhibition, most hits filed as inhibitors; AlphaScreen HP1-beta / biotin-H3K9me3 peptide binding; P83916; 390,000 compounds, 0.56% hits; note: nearly all actives have a fitted effect of over 70% in size
# Target sequence (P83916 whole entry, looked up): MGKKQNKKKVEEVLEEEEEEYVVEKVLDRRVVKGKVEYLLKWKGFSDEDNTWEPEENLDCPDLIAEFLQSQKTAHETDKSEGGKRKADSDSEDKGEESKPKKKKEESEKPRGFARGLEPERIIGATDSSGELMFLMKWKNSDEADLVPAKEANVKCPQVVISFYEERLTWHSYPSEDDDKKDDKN
#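 Compound inhibition of the preformed complex between 50 nM HP1-beta and 50 nM biotinylated H3K9me3 peptide was read by AlphaScreen. Buffer was PBS pH 7.4 with 0.01% Tween-20. Incubations ran 30 min at room temperature, with 10 ug/mL donor/acceptor beads.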
# JMJD2A Tudor: inhibitors of human JMJD2A Tudor domain; O75164; AlphaScreen JMJD2A-Tudor / H3K4me3 peptide binding; Potency, µM (top dose mostly 114 µM), without a hit: top-dose activity change, negative = inhibition, actives largely listed as inhibitors; 390,000 compounds, 4.4% hits; AID 504339; note: % is set by controls: 0 for no effect and ±100 for the full control effect; nearly all actives have a fitted effect of over 50% in size
# Active calls of the source: *; ? = inconclusive; nt = no result given; [ ] = dose if it differs, or a comment. The list is not random: actives were taken first. Their share in the collection is about 12%. Calls come from the whole dose curve; as a rule, active = well fitted curve in the direction sought with a large enough effect; inconclusive = small, poorly fitted or top-dose-only effect, or another doubt; inactive = no such curve, though single readings can be large; an effect the other way counts as inactive or inconclusive. Potency is the fitted concentration of half-maximal effect.
SMILES,Sfp inh,BAZ2B block,G9a inh,HP1b chromo inh,JMJD2A Tudor
CN(CCc1ccccn1)c1ccccc1,nt,nt,nt,-20%,-29%
CCN1CCN(c2ccc(S(=O)(=O)N3CCCCC3)cc2NC(=O)c2cccc(F)c2)CC1,nt,-32%,?,-12%,-22%
CCOc1cccc2c1OC(c1cc(OC)c(OC)c(OC)c1)N1N=C(c3ccc(C)o3)CC21 (stereo unspecified),?,?,13µM*,11%,-34%
O=C1C(=O)N(CCCn2ccnc2)C(c2cccc(Br)c2)/C1=C(\O)c1ccc2c(c1)OCCO2 (stereo unspecified),5%,-5%,?,13%,?
Cc1nn(-c2ccccc2)c(N)c1N=Nc1ccc(Cl)cc1,?,40µM*,35µM*,?,45µM*
Cc1ccc(C2=NC(=O)/C(=C/c3cc(O)c(O)c(Br)c3)S2)cc1,45µM*,3.5µM*,2.2µM*,3.2µM*,5µM*
O=C(O)c1cccc(-c2ccc(/C=N/Nc3nn[nH]n3)o2)c1,45µM*,56µM*,45µM*,15%,56µM*
O=C(/C=C/c1ccco1)c1cccc([N+](=O)[O-])c1,nt,nt,nt,?,35µM*
O=C(c1nn2c(C(F)(F)F)cc(-c3ccco3)nc2c1Br)N1CCCc2ccccc21,-19%,2%,18µM*,1%,-13%[57.1 µM]
O=C(NNc1nc2cc3c(cc2s1)OCO3)c1ccccc1,?,-6%,28µM*,28%,-18%
O=S(=O)(NCC(O)c1ccccc1)c1cc(Cl)sc1Cl (stereo unspecified),14%,-13%,27%,15%,1%
CC1=C(C(=O)OCC2CCCO2)C(c2ccc(C)o2)C2=C(CC(c3ccc(N(C)C)cc3)CC2=O)N1 (stereo unspecified),8%,40µM*,11µM*,nt,nt
COc1ccc(CNc2nc(-c3ccc(OC)c(OC)c3)cc(C(F)(F)F)n2)cc1,nt,28%,52%[59 µM],68%,29%
Cc1cccc(NC(=O)C2C3CCCCC32)c1 (stereo unspecified),-3%,-3%,42%,26%,-1%
COc1ccc2c(c1)Cc1sc(NC(=O)c3cccc(F)c3)nc1-2,nt,-3%,0%[59 µM],-10%,-19%
Cc1ccc(N(CC(=O)Nc2ccc(Cl)cc2)S(=O)(=O)c2cccc3nonc23)cc1,nt,nt,?,13%,?
CC(C)(C)C1=CC(=O)C(=O)C(C(C)(C)C)=C1,1.1µM*,28µM*,1.6µM*,?,18µM*
Cc1ccc(C)c(NC(=O)CCC(=O)N/N=C/c2ccc[nH]2)c1,-17%,-30%,nt,22%,-24%
CN(C)/[N+]([O-])=N/Oc1cc(O/[N+]([O-])=N/N2CCCC2CO)c([N+](=O)[O-])cc1[N+](=O)[O-] (stereo unspecified),79µM*,nt,nt,2%,-25%
Cc1nc(SCC(=O)Nc2ccc(N3CCOCC3)cc2)nc(C)c1C,?,-33%,40µM*,27%,-13%
Nc1c(Cl)cc(-c2cn(CCC(=O)O)c(-c3ccncc3)n2)cc1Cl,nt,4%,-7%[2.33 µM],33%,-19%
Brc1ccccc1OCCCN1CCCCCC1,-5%,?,56µM*,?,1µM*
O=C(NCc1cccnc1)c1ccccc1Br,-4%,14%,-8%[59 µM],15%,-13%
NS(=O)(=O)c1ccc(NC(=O)/C=C/c2ccco2)cc1,20µM*,-29%,45µM*,?,-28%
CCc1ccc2cccc3c2c1N=CN3C,nt,nt,nt,-17%,?
SMILES,Sfp inh,BAZ2B block,G9a inh,HP1b chromo inh,JMJD2A Tudor
CCc1nc(-c2cc(S(=O)(=O)N3CCN(c4ccccc4)CC3)ccc2OC)no1,nt,-1%,-11%[59 µM],37%,5%
O=c1c2oc3ccccc3c2n(Cc2ccc(Cl)cc2)c(=O)n1Cc1ccco1,nt,?,-25%[59 µM],-12%,-14%
Fc1ccc(-n2c(Cc3cccs3)n[nH]c2=S)cc1Cl,7%,-27%,1.8µM*,30%,-26%
CCOc1ccc(OCCOCCNCCOC)cc1,-1%,-32%,?,6%,10µM*
COc1cccc(CNC(=O)C(NS(=O)(=O)c2cccs2)C(C)C)c1 (stereo unspecified),nt,3%,-3%[59 µM],42%,-12%
COc1ccc(OC)c(NC(=O)c2nc(S(=O)(=O)Cc3ccc(F)cc3)ncc2Cl)c1,nt,?,7.1µM*,-6%,?
